Measured values taken from paper PMC7862700, “An all-to-all approach to the identification of sequence-specific readers for epigenetic DNA modifications on cytosine”.

Columns and labels:
Assay in all cases: DAPPL (digital affinity profiling via proximity ligation, sequencing); 10 mM Tris-HCl pH 7.5, 50 mM NaCl, 1 mM DTT, 4% glycerol, room temperature, 30 min; GST-TFs on glutathione beads, 16-mer random dsDNA library, 0.1% formaldehyde crosslink after washing; high values mean tight binding
FEV = biological target: T1, FEV (Homo sapiens, UniProt Q99581 1-238); conditions: protein: recombinant; tags: N-terminal GST; dsDNA, one strand shown
T1 sequence: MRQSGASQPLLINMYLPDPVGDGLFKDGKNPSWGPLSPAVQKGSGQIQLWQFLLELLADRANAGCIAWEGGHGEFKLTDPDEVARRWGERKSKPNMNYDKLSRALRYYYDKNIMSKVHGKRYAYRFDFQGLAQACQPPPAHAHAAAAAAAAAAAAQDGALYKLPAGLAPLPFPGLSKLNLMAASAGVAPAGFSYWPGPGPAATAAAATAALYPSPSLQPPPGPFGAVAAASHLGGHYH
How it was run: (§1)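 The binding signal reported is, for every hexamer, its read frequency for a factor over its read frequency for the tag-only sample. Reads came from pools of yeast-expressed, GST-fused human transcription factors on glutathione beads, barcoded with DNA and mixed with that sample, which were incubated with 200 nmole of a random double-stranded 16-mer DNA library in Tris/NaCl/DTT/glycerol buffer at room temperature for 30 min. After washing, the pools were crosslinked with 0.1% formaldehyde, proximity-ligated with BsaI/T4 ligase for 1 h at 37 °C, PCR-amplified and sequenced on an Illumina NextSeq500.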

ETV5 = ETV5 (Homo sapiens, UniProt P41161 1-510); conditions: protein: recombinant; tags: N-terminal GST; dsDNA, one strand shown
Sequence of ETV5 (P41161 whole entry): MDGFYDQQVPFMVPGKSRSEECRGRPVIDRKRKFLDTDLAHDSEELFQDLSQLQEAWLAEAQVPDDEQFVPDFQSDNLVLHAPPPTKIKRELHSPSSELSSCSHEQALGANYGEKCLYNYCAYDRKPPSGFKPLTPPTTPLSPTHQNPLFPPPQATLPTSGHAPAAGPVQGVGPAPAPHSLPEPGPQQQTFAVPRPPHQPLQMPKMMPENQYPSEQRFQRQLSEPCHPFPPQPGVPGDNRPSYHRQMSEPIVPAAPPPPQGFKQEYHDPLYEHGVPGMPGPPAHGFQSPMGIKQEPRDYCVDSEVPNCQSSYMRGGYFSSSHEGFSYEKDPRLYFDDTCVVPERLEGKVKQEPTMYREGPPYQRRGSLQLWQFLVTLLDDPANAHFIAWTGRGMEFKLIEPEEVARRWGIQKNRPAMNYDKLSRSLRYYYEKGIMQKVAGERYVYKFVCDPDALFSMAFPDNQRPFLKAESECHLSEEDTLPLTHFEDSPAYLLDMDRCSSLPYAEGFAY
How it was run: as §1

HSF1 = HSF1 (Homo sapiens, UniProt Q00613 1-529); conditions: protein: recombinant; tags: N-terminal GST; chain copies: 3; dsDNA, one strand shown
Sequence of HSF1 (Q00613 whole entry): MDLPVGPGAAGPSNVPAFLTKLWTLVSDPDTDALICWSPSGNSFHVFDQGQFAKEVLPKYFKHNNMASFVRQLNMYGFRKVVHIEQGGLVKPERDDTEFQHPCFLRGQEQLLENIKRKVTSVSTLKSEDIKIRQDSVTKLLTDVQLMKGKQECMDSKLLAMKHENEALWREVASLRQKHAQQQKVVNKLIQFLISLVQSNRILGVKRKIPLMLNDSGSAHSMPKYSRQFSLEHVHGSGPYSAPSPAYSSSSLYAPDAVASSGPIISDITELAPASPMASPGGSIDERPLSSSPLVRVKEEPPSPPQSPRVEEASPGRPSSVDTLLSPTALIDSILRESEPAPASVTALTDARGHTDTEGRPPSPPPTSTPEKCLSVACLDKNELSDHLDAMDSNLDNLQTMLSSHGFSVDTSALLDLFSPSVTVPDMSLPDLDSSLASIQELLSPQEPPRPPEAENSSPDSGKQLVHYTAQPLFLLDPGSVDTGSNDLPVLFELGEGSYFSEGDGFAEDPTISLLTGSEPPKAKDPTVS
How it was run: as §1

SPIC = biological target: T2, SPIC (Homo sapiens, UniProt Q8N5J4 1-248); conditions: protein: recombinant; tags: N-terminal GST; dsDNA, one strand shown
T2 sequence: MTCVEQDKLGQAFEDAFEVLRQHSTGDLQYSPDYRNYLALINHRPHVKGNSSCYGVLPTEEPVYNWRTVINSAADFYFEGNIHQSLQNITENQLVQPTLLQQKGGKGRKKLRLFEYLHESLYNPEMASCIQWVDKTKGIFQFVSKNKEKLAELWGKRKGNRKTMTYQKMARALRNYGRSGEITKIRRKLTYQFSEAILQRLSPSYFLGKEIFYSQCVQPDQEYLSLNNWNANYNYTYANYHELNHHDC
How it was run: as §1

ELF4 = ELF4 (Homo sapiens, UniProt Q99607 1-663); conditions: protein: recombinant; tags: N-terminal GST; dsDNA, one strand shown
Sequence of ELF4 (Q99607 whole entry): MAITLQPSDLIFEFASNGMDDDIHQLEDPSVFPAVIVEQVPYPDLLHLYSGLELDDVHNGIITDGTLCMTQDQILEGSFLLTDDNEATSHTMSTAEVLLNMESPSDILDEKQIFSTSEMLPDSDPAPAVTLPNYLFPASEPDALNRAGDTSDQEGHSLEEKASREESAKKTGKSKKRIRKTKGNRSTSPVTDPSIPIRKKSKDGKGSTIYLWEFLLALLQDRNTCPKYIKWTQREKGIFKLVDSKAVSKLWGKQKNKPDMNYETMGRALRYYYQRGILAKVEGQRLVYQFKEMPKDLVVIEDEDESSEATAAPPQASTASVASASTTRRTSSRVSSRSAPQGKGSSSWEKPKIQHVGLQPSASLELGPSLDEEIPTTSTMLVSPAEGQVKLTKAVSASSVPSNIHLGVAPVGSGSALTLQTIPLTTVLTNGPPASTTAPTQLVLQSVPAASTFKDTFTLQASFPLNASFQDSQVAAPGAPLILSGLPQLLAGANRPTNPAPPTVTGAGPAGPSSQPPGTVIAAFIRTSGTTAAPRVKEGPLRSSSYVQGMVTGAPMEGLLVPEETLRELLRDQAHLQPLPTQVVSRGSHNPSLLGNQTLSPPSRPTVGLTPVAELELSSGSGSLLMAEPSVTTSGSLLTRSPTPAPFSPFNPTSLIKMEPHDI
How it was run: as §1

ELK4 = biological target: T3, ELK4 (Homo sapiens, UniProt P28324-2 1-405); conditions: protein: recombinant; tags: N-terminal GST; dsDNA, one strand shown
T3 sequence: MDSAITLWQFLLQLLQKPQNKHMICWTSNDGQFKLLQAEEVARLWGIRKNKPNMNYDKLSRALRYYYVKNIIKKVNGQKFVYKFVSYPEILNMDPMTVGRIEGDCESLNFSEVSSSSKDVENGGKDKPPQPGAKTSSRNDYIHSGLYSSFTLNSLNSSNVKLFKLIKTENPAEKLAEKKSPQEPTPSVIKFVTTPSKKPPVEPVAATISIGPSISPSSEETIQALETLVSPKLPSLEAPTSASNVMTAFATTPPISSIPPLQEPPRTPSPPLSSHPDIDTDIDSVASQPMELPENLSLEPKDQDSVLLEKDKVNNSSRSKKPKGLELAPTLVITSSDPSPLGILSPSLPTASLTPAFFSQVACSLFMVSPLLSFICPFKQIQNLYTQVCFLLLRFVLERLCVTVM
How it was run: as §1

ETV2 = biological target: T4, ETV2 (Homo sapiens, UniProt O00321 1-342); conditions: protein: recombinant; tags: N-terminal GST; dsDNA, one strand shown
T4 sequence: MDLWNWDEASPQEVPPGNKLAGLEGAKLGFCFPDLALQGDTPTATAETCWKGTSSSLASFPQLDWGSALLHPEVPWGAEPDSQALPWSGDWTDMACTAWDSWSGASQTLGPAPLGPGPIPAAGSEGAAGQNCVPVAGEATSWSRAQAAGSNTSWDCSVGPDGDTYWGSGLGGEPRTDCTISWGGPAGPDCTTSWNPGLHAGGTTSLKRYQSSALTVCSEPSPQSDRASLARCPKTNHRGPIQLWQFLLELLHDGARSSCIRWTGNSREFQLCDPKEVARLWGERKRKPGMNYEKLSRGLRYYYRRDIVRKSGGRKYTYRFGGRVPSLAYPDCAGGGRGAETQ
How it was run: as §1

ELF3 = biological target: T5, ELF3 (Homo sapiens, UniProt P78545 1-371); conditions: protein: recombinant; tags: N-terminal GST; dsDNA, one strand shown
T5 sequence: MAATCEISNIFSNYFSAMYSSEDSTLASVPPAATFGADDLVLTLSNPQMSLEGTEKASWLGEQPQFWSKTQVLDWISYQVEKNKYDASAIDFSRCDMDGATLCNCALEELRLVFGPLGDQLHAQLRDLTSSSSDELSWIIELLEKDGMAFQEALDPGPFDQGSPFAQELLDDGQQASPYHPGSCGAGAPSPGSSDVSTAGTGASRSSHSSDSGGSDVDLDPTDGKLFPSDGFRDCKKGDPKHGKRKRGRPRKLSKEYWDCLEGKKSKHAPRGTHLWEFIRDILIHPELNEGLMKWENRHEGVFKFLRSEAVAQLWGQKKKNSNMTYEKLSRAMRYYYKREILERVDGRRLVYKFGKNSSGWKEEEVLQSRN
How it was run: as §1

## GTTCAA
FEV
  binding signal: 1.08 fold enrichment (6-mer frequency, TF over GST control)
ETV5
  binding signal: 1.14 fold enrichment (6-mer frequency, TF over GST control)
HSF1
  binding signal: 1.03 fold enrichment (6-mer frequency, TF over GST control)
SPIC
  binding signal: 1.15 fold enrichment (6-mer frequency, TF over GST control)
ELF4
  binding signal: 1.15 fold enrichment (6-mer frequency, TF over GST control)
ELK4
  binding signal: 1.16 fold enrichment (6-mer frequency, TF over GST control)
ETV2
  binding signal: 1.05 fold enrichment (6-mer frequency, TF over GST control)
ELF3
  binding signal: 1.22 fold enrichment (6-mer frequency, TF over GST control)
